Our source for the growth values is PubChem BioAssay (NCI).

Some test systems named below: HCT-15 colon; HT29 colon; SNB-75 CNS; SNB-19 CNS; U251 CNS; PC-3 prostate; SK-MEL-5 melanoma; UACC-62 melanoma; LOX IMVI melanoma; SK-MEL-28 melanoma; SK-MEL-2 melanoma; SN12C renal; UO-31 renal; TK-10 renal; ACHN renal; CAKI-1 renal; A498 renal; CCRF-CEM leukemia; MOLT-4 leukemia.
What all share (test): NCI-60 one-dose screen, 48 h (100 = growth as untreated, 0 = no growth, -100 = all killed)
Conditions in all cases: 10 µM unless noted

About 83,000 compounds went through this panel and 20% of them were active in at least one assay; those are over-represented in the sample as a whole.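 Growth was measured after 48 h exposure to one concentration of compound in 96-well plates. Values under 10 count as active.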 Unmarked numbers belong to inactive results. Calls of active or inactive are those of the source.

Turning to `COC1=CC(c2ccc[nH]2)=N/C1=C\c1[nH]c(C)c(C(=O)CCCCC(=O)Nc2ccccc2)c1C`, the growth is -3.38% (active) in the assay on HCT-15 colon; -54.4% (active) in the assay on HT29 colon; 46.8% in the assay on SNB-75 CNS; 64.2% in the assay on SNB-19 CNS; 1.79% (active) in the assay on U251 CNS; -40.5% (active) in the assay on PC-3 prostate. Also, the growth is 84.7% in the assay on SK-MEL-5 melanoma; 101% in the assay on UACC-62 melanoma; -71.8% (active) in the assay on LOX IMVI melanoma; 63.9% in the assay with SK-MEL-28 melanoma; 90.7% in the assay with SK-MEL-2 melanoma; 73.5% in the assay on SN12C renal. Besides, the growth with UO-31 renal was 49.9%; with TK-10 renal, -11.9% (active); in the assay with ACHN renal, 95.8%; in the assay with CAKI-1 renal, 3.42% (active); with A498 renal it was 116%; in the assay with CCRF-CEM leukemia it was 58.9%. Also, in the assay with MOLT-4 leukemia, the growth is 76.6%.

Turning to `CC1=CNNc2c3ncnc-3ncn21`, the growth in the assay with HCT-15 colon was 102%; in the assay with HT29 colon, 104%; in the assay with SNB-75 CNS, 101%; with SNB-19 CNS it was 99.1%; in the assay with U251 CNS, 102%; in the assay with PC-3 prostate it was 99.9%. Also, the growth was 99.7% in the assay with SK-MEL-5 melanoma; 98.6% with UACC-62 melanoma; 106% in the assay with LOX IMVI melanoma; 105% with SK-MEL-28 melanoma; 111% in the assay with SK-MEL-2 melanoma; 105% with SN12C renal. For the same compound, the growth in the assay on UO-31 renal is 90.6%; in the assay with TK-10 renal, 105%; with ACHN renal, 99.8%; with CAKI-1 renal, 102%; in the assay with A498 renal, 95.7%; in the assay with CCRF-CEM leukemia it was 96.1%. The growth in the assay on MOLT-4 leukemia is 91.9%.

Turning to `CC[C@H](C)[C@H]1NC(=O)[C@@H](N[C@](C)(O)[C@@H](N)CC(C)C)[C@@H](C)OC(=O)[C@H](Cc2ccc(OC)cc2)N(C)C(=O)[C@@H]2CCCN2C(=O)[C@H](CC(C)C)NC(=O)[C@@H](C)C(=O)[C@H](C(C)C)OC(=O)C[C@@H]1O`, the growth with HCT-15 colon was 0.591% (active); in the assay with HT29 colon it was -24.6% (active); with SNB-75 CNS, -11.1% (active); in the assay with SNB-19 CNS, -12.5% (active); with U251 CNS, -11.8% (active); in the assay on PC-3 prostate it was 2.33% (active). For the same compound, the growth is -56.9% (active) in the assay with SK-MEL-5 melanoma; -42.9% (active) in the assay on UACC-62 melanoma; -55.9% (active) with LOX IMVI melanoma; -13.6% (active) in the assay with SK-MEL-28 melanoma; -55.8% (active) in the assay on SK-MEL-2 melanoma; -8.75% (active) with SN12C renal. Further, the growth was -19.9% (active) with UO-31 renal; -15% (active) in the assay on TK-10 renal; -10.9% (active) in the assay with ACHN renal; -22.1% (active) with CAKI-1 renal; -28.9% (active) in the assay on A498 renal; -19% (active) in the assay with CCRF-CEM leukemia. In addition, the growth in the assay with MOLT-4 leukemia was -24.8% (active).

Regarding `CCN(CC)c1cc(/C=C/c2ccc(OC)c(OC)c2)nc2cc(F)c(F)cc12`, the growth in the assay with HCT-15 colon was 80.1%; in the assay on HT29 colon, 103%; in the assay on SNB-75 CNS it was -68.5% (active); in the assay with SNB-19 CNS it was -33.1% (active); in the assay with U251 CNS, -62.3% (active); in the assay on PC-3 prostate, 65.6%. Further, the growth in the assay on SK-MEL-5 melanoma is 93.3%; in the assay with UACC-62 melanoma it was 10.4%; in the assay with LOX IMVI melanoma, 25.9%; with SK-MEL-28 melanoma it was 98.2%; in the assay on SK-MEL-2 melanoma it was -58.2% (active); with SN12C renal, 57%. Besides, the growth in the assay with UO-31 renal is 75.3%; with TK-10 renal, -28.6% (active); in the assay with ACHN renal, -50.9% (active); in the assay on CAKI-1 renal it was 46.8%; with A498 renal, -2.91% (active); in the assay with CCRF-CEM leukemia, 29.7%. In addition, the growth in the assay on MOLT-4 leukemia is 49.2%.

For `Cc1ccc(S(=O)(=O)OCC(=O)Nc2ccc(C(=O)O)c(O)c2)cc1`, the growth with HCT-15 colon is 109%; with HT29 colon, 98.6%; in the assay with SNB-75 CNS it was 98.8%; in the assay with SNB-19 CNS, 108%; with U251 CNS, 96.7%; in the assay on PC-3 prostate, 91.3%. Besides, the growth in the assay with SK-MEL-5 melanoma was 96.3%; in the assay on UACC-62 melanoma, 99.9%; in the assay with LOX IMVI melanoma, 78.5%; in the assay on SK-MEL-28 melanoma it was 98.6%; in the assay on SK-MEL-2 melanoma it was 39.5%; with SN12C renal it was 105%. For the same compound, the growth in the assay on UO-31 renal is 53%; in the assay on TK-10 renal, 118%; in the assay on ACHN renal it was 102%; in the assay with CAKI-1 renal it was 102%; in the assay on A498 renal it was 99.3%; with CCRF-CEM leukemia, 83.5%. Moreover, the growth with MOLT-4 leukemia was 57.1%.

As to `Nc1nc(-c2ccccc2)cs1`, the growth in the assay with HCT-15 colon was 106%; in the assay on HT29 colon, 100%; with SNB-75 CNS it was 84.3%; in the assay on SNB-19 CNS, 105%; with U251 CNS, 98.9%; with PC-3 prostate, 98.1%. For the same compound, the growth with SK-MEL-5 melanoma is 102%; in the assay on UACC-62 melanoma it was 107%; with LOX IMVI melanoma, 97.9%; in the assay on SK-MEL-28 melanoma, 109%; with SK-MEL-2 melanoma it was 82.1%; in the assay on SN12C renal, 101%. Moreover, the growth in the assay on UO-31 renal was 75.7%; in the assay on TK-10 renal, 98.5%; with ACHN renal, 103%; in the assay with CAKI-1 renal, 94%; with A498 renal, 81.5%; in the assay with CCRF-CEM leukemia it was 110%. Further, in the assay on MOLT-4 leukemia, the growth was 105%.

Consider `COc1cc(-c2cc(/C=C3\CCCCC3=O)[nH]n2)cc(OC)c1OC`, for which the growth in the assay on HCT-15 colon was 94.1%; in the assay with HT29 colon it was 100%; in the assay with SNB-75 CNS, 85.8%; in the assay with SNB-19 CNS, 97.5%; in the assay on U251 CNS, 92.2%; in the assay with PC-3 prostate it was 89.2%. In addition, the growth in the assay on SK-MEL-5 melanoma was 92.8%; in the assay on UACC-62 melanoma it was 106%; with LOX IMVI melanoma, 93.8%; in the assay on SK-MEL-28 melanoma, 114%; in the assay on SK-MEL-2 melanoma it was 94.7%; in the assay with SN12C renal, 93.8%. The growth with UO-31 renal was 80.8%; with TK-10 renal it was 112%; in the assay on ACHN renal, 98.7%; in the assay on CAKI-1 renal, 91.2%; with A498 renal, 95.2%; with CCRF-CEM leukemia, 69.5%. For the same compound, the growth with MOLT-4 leukemia is 82%.

Take `O=c1c2cccc3c(Nc4ccc(F)cc4)ccc(c32)c2nc3ccccc3n12`: the growth was 71.1% in the assay with HCT-15 colon; 92.6% in the assay on HT29 colon; 70.8% in the assay with SNB-75 CNS; 77.6% in the assay with SNB-19 CNS; 92% with U251 CNS; 77.2% with PC-3 prostate. Moreover, the growth with SK-MEL-5 melanoma was 70.4%; with UACC-62 melanoma, 67.8%; in the assay with LOX IMVI melanoma, 83.6%; in the assay with SK-MEL-28 melanoma, 103%; in the assay on SK-MEL-2 melanoma it was 103%; in the assay on SN12C renal, 87.8%. For the same compound, the growth with UO-31 renal was 49.2%; in the assay on TK-10 renal, 75.3%; in the assay on ACHN renal, 87.9%; with CAKI-1 renal, 79.9%; in the assay on A498 renal, 66.2%; in the assay on CCRF-CEM leukemia, 94.1%. The growth in the assay on MOLT-4 leukemia is 89.9%.

For the compound `COc1cc(Cn2c(SCCC(=O)Nc3ccc(F)cc3)nc3ccccc3c2=O)cc(OC)c1OC`, the growth in the assay with HCT-15 colon is 79%; in the assay with HT29 colon, 86.9%; with SNB-75 CNS, 80.3%; in the assay with SNB-19 CNS, 80.4%; with U251 CNS, 95.2%; with PC-3 prostate it was 75.8%. Also, the growth in the assay with SK-MEL-5 melanoma was 85%; in the assay on UACC-62 melanoma it was 76.4%; in the assay on LOX IMVI melanoma, 90.9%; with SK-MEL-28 melanoma it was 99.8%; in the assay on SK-MEL-2 melanoma it was 81.3%; in the assay on SN12C renal, 82.9%. The growth was 53.7% with UO-31 renal; 101% in the assay on TK-10 renal; 81.9% in the assay with ACHN renal; 74% in the assay on CAKI-1 renal; 63.3% in the assay with A498 renal; 86.8% with CCRF-CEM leukemia. For the same compound, in the assay with MOLT-4 leukemia, the growth was 49%.

With `Cc1ccc(Nc2ncnc3c2sc2ncccc23)cc1`, the growth in the assay with HCT-15 colon is 99.2%; with HT29 colon, 114%; with SNB-75 CNS, 82.8%; in the assay with SNB-19 CNS, 103%; with U251 CNS it was 101%; in the assay on PC-3 prostate, 103%. Also, the growth was 97% in the assay with SK-MEL-5 melanoma; 103% in the assay on UACC-62 melanoma; 100% with LOX IMVI melanoma; 104% with SK-MEL-28 melanoma; 118% in the assay on SK-MEL-2 melanoma; 98.4% with SN12C renal. Besides, the growth was 90.9% in the assay with UO-31 renal; 123% with TK-10 renal; 99.3% in the assay on ACHN renal; 104% with CAKI-1 renal; 67% in the assay on A498 renal; 116% with CCRF-CEM leukemia. Besides, the growth in the assay with MOLT-4 leukemia is 51.1%.

As to `COc1cc(C2C=C(C)N=C3SC=CN32)cc(OC)c1OC` (centres undefined), the growth was 106% with HCT-15 colon; 110% with HT29 colon; 94.7% with SNB-75 CNS; 107% in the assay on SNB-19 CNS; 103% with U251 CNS; 94.5% with PC-3 prostate. Moreover, the growth was 106% in the assay with SK-MEL-5 melanoma; 107% in the assay on UACC-62 melanoma; 97.8% in the assay on LOX IMVI melanoma; 109% in the assay on SK-MEL-28 melanoma; 115% with SK-MEL-2 melanoma; 105% in the assay on SN12C renal. Also, the growth with UO-31 renal is 90%; with TK-10 renal, 107%; in the assay with ACHN renal it was 115%; in the assay on CAKI-1 renal, 96.9%; in the assay on A498 renal, 106%; with CCRF-CEM leukemia it was 105%. Further, the growth with MOLT-4 leukemia was 102%.
